Source: PubChem BioAssay (NCATS)
Results filed as inconclusive are left out. Activity calls are given as the source filed them. Unless noted, the call rests on the fitted dose curve; in most records, active means well fitted curve in the direction sought with a large enough effect; inconclusive means small, poorly fitted or top-dose-only effect, or another doubt; inactive means no such curve, though single readings can be large; an effect the other way counts as inactive or inconclusive.

Legend:
[1] = Cellular Toxicity (caspase-3) HepG2 (AID 654); settings: HepG2 caspase-3 activation, luminescence, 0% = DMSO only, 100% = tamoxifen; series mostly up to 92.2 µM;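 further: cells exposed to compound for 16 hours before reading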
Summary of the method: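 HepG2 cells (1500/well) in complete medium were treated with compounds for 16 hr at 37 °C. Caspase-3/7 activity was then read as luminescence from peptide-aminoluciferin cleavage. AC50 came from Hill fits, normalized to DMSO and 100 uM tamoxifen.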

[2] = Cellular Toxicity (caspase-3) Jurkat (AID 655); settings: Jurkat caspase-3 activation, luminescence, DMSO = 0%, tamoxifen = 100%; series mostly up to 92.2 µM;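 further: cells exposed to compound for 16 h at 37 °C before reading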
Summary of the method: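 Luminescent caspase-3/7 readout (aminoluciferin substrate cleavage) in human T-cell leukemia Jurkat cells after 16 hr compound exposure. Concentration-response normalized to DMSO and 100 uM tamoxifen; AC50 by standard Hill equation.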

[3] = Cellular Toxicity (caspase-3) HUV-EC-C (AID 656); settings: HUV-EC-C cells, caspase-3 activation (apoptosis), vehicle = 0, 100 µM tamoxifen = 100%; series mostly up to 92.2 µM
Summary of the method: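 Luminescent caspase-3/7 activation (aminoluciferin substrate cleavage) in HUV-EC-C cells after 16 hr compound exposure, 37°C. Signal normalized to DMSO basal and 100 uM tamoxifen as 100%; AC50 from concentration-response fitted with the Hill equation.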

[4] = Cellular Toxicity (caspase-3) SHSY5Y (AID 657); settings: SH-SY5Y caspase-3 activation, DMSO zero, 10 µM staurosporine = 100%; series mostly up to 91.7 µM
Summary of the method: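 Luminescent caspase-3/7 readout (aminoluciferin release) in SH-SY5Y cells after 16 h compound exposure in complete medium. Activity scaled between DMSO basal and 10 uM staurosporine as 100%; concentration-response fitted to Hill equation for AC50.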

[5] = Cellular Toxicity (caspase-3) BJ (AID 658); settings: BJ fibroblasts, luminescence, normalized: DMSO 0%, staurosporine 100%; series mostly up to 91.7 µM
Summary of the method: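 BJ human foreskin fibroblasts, 1000 cells/well, treated 16 hours at 37 °C in complete medium; caspase 3/7 activity by Caspase-Glo luminescence after 1 hr at room temperature. Normalized to DMSO and 10 uM staurosporine; AC50 from Hill fits.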

[6] = Cellular Toxicity (caspase-3) MRC-5 (AID 659); settings: MRC-5 cells, luminescence, normalized: DMSO 0%, 10 µM staurosporine 100%; series mostly up to 91.7 µM
Summary of the method: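 MRC-5 human normal lung fibroblasts, 1500 cells/well, treated 16 h at 37 °C in complete medium. Caspase 3/7 measured by Caspase-Glo luminescence after 1 h at room temperature. Normalized to DMSO and 10 uM staurosporine; AC50 from Hill fit.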

[7] = Cellular Toxicity (caspase-3) Mesangial (AID 660); settings: mesangial cells, normalized: DMSO 0%, 100 µM tamoxifen 100%; series mostly up to 91.7 µM
Summary of the method: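 Human renal glomerular mesangial cells (1000/well) were treated with compounds for 16 h at 37 °C in complete medium, then caspase 3/7 activity was read by Caspase-Glo luminescence. Data were normalized to DMSO and 100 uM tamoxifen; AC50 from Hill fits.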

[8] = Cellular Toxicity (caspase-3) SK-N-SH (AID 661); settings: SK-N-SH caspase-3 activation, qHTS, DMSO as zero, staurosporine as full; series mostly up to 91.7 µM
Summary of the method: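 SK-N-SH human neuroblastoma cells (1500/well) were treated with compounds for 16 hr at 37 °C in complete medium; caspase 3/7 activity was read by Caspase-Glo luminescence. AC50 came from Hill fits of data normalized to DMSO and 10 uM staurosporine.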

[9] = Cellular Toxicity (caspase-3) H-4-II-E (AID 663); settings: H-4-II-E rat hepatoma, scaled: DMSO 0%, 100 µM tamoxifen 100%; series mostly up to 92.2 µM;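 further: cells exposed to compound for 16 hr before readout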
Summary of the method: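 Rat hepatoma H-4-II-E cells (1500/well) plated 5 hr, then exposed to compound titrations for 16 hr at 37 °C. Caspase-Glo 3/7 luminescence read after 20 min at RT; data normalized to DMSO and 100 uM tamoxifen, AC50 from Hill fits.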

[10] = Cellular Toxicity (caspase-3) Hek293 (AID 664); settings: HEK293 caspase-3 activation, DMSO = 0%, 100 µM tamoxifen = 100%; series mostly up to 92.2 µM;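 further: cells exposed to compound for 16 h at 37 °C before readout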
Summary of the method: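 HEK293 cells were exposed to compounds in complete medium for 16 hr at 37 °C, then caspase-3/7 activity was read by Caspase-Glo 3/7 luminescence after 20 min at room temperature. Data normalized to DMSO and 100 uM tamoxifen; AC50 from Hill fits.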

[11] = Cellular Toxicity (caspase-3) N2a (AID 665); settings: N2a cells, luminescence, normalized: DMSO 0%, 10 µM staurosporine 100%; series mostly up to 92.2 µM;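 further: compound exposure lasted 16 h at 37 °C before readout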
Summary of the method: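 Mouse N2a neuroblastoma cells (1500/well) were treated with compounds for 16 h at 37 °C, then caspase-3/7 activity was read by Caspase-Glo luminescence after 1 h at room temperature. Data were normalized to DMSO and 10 uM staurosporine; AC50 from Hill fits.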

[12] = Cellular Toxicity (caspase-3) NIH 3T3 (AID 666); settings: NIH 3T3 caspase-3 activation, apoptosis/toxicity, 0% DMSO, 100% is 100 µM tamoxifen; series mostly up to 92.2 µM
Summary of the method: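 Mouse NIH 3T3 fibroblasts (1000 cells/well) were treated with compound for 16 hr at 37°C in complete medium; caspase-3/7 activity was read by Caspase-Glo luminescence. Normalized to DMSO and 100 uM tamoxifen; AC50 from Hill fits.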

[13] = Cellular Toxicity (caspase-3) Renal Proximal Tubule (AID 667); settings: renal proximal tubule cells, primary cells freshly taken from rat, solvent-only wells 0%, staurosporine 100%; series mostly up to 91.7 µM;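 further: cells exposed to compound for 16 hours at 37 °C before detection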
Summary of the method: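 Luminescent caspase 3/7 signal from peptide-aminoluciferin cleavage measures apoptosis in freshly isolated rat kidney proximal tubule cells after 16 h compound exposure. Concentration-response data are normalized to DMSO and 10 uM staurosporine, and AC50 values come from Hill equation fits.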

[14] = target: Cytochrome P450 3A4 (Homo sapiens) (UniProt P08684); test: qHTS Assay for Inhibitors and Substrates of Cytochrome P450 3A4 (AID 884); settings: recombinant CYP3A4, Luciferin-PPXE luminescence; series mostly up to 57.1 µM; further: nearly all actives have a fitted effect of over 50% in size
Chain of Cytochrome P450 3A4 (Homo sapiens) (P08684 whole entry, looked up): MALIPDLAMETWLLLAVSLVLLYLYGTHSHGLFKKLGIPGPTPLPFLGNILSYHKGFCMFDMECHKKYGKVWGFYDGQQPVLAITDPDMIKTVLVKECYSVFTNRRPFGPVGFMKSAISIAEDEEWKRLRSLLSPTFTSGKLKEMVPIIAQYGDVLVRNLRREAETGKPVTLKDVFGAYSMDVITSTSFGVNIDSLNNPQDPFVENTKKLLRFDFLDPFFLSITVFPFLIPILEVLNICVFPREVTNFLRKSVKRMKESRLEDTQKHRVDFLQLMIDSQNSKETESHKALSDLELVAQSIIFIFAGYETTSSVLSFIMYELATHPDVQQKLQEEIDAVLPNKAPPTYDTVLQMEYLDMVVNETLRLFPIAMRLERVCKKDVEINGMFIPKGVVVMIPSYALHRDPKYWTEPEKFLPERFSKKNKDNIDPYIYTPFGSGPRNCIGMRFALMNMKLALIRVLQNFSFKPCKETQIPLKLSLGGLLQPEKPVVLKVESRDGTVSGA
Summary of the method: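 20 nM human CYP3A4 with 25 uM Luciferin-PPXE (at KM) in 200 mM KPO4, preincubated 10 min with compound; NADPH regeneration started a 60 min RT reaction. Luciferin detected by luminescence, normalized to 57 uM ketoconazole as full inhibition.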

[15] = target: Cytochrome P450 3A4 (Homo sapiens) (UniProt P08684); test: qHTS Assay for Activators of Cytochrome P450 3A4 (AID 885); settings: recombinant CYP3A4, Luciferin-PPXE luminescence, 60 min; series mostly up to 57.1 µM; further: nearly all actives have a fitted effect of over 65% in size
Summary of the method: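 Signal was normalized against complete inhibition by 57 uM ketoconazole. The reaction used 20nM CYP3A4 with 25uM Luciferin-PPXE, 10-min compound preincubation and a 60-min NADPH-supported step at RT.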

[16] = Confirmation and Secondary Assay for Modulators of Hemoglobin Beta Chain Splicing at IVS2 654 locus (AID 910); settings: HeLa EGFP-654 splicing reporter, GFP fluorescence, 48 h; series mostly up to 46.1 µM;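 further: HeLa cells stably carrying EGFP split by mutant beta-globin IVS2-654 intron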
Summary of the method: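 HeLa cells stably expressing EGFP interrupted by β-globin IVS2-654 intron, seeded overnight in Opti-MEM/2% FCS, then treated 2 days at 37 °C. Restored splicing read as total peak GFP intensity per well by laser scanning cytometry (488 nm excitation, 500–520 nm emission); 500 nM antisense PNA as control.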

[17] = target: 3',5'-cyclic-AMP phosphodiesterase 4B (Homo sapiens) (UniProt Q07343); test: qHTS Assay for Inhibitors of PDE-IV (AID 607; active means well fitted activation curve with a large enough effect in the main read-out, with a control signal flat, not every such curve was filed as active); settings: HEK293 ACTOne CNG channel cells, membrane potential fluorescence; series mostly up to 22.9 µM
Chain of 3',5'-cyclic-AMP phosphodiesterase 4B (Homo sapiens) (Q07343 whole entry, looked up): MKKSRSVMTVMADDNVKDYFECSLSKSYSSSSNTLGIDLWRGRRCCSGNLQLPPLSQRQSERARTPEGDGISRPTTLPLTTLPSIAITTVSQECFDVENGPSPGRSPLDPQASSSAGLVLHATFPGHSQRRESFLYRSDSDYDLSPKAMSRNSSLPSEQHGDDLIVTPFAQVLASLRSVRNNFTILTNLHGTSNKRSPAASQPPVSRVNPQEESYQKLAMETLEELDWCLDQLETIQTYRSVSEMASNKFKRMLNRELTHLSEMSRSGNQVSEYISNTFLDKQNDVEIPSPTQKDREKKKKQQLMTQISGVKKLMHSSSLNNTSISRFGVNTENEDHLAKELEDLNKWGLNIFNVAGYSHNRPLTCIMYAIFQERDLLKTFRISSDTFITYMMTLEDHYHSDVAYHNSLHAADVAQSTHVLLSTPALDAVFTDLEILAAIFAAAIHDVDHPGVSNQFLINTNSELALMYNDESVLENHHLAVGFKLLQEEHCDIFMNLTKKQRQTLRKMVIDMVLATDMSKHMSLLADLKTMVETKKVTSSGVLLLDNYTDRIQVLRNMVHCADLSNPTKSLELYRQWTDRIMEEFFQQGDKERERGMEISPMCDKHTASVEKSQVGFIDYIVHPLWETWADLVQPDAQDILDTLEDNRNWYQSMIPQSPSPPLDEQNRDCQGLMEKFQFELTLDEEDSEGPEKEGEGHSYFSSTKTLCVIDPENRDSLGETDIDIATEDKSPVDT
Summary of the method: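 Cell-based read-out of cAMP via a modified cyclic nucleotide-gated channel and membrane potential dye (535/590 nm) in HEK293 cells expressing PDE4 endogenously. Compounds tested up to 22.9 uM final; 100 uM RO 20-1724 reference.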

[18] = target: Guanine nucleotide-binding protein G(i) subunit alpha-1 (Homo sapiens) (UniProt P63096); test: qHTS Assay for Inhibitors of RGS12 GoLoco Motif Activity (Green Fluorophore) (AID 879); settings: Galphai1/FITC-RGS12 GoLoco peptide, fluorescence polarization; series mostly up to 57.1 µM;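 further: negative values mean loss of peptide binding seen as reduced polarization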
Chain of Guanine nucleotide-binding protein G(i) subunit alpha-1 (Homo sapiens) (P63096 whole entry, looked up): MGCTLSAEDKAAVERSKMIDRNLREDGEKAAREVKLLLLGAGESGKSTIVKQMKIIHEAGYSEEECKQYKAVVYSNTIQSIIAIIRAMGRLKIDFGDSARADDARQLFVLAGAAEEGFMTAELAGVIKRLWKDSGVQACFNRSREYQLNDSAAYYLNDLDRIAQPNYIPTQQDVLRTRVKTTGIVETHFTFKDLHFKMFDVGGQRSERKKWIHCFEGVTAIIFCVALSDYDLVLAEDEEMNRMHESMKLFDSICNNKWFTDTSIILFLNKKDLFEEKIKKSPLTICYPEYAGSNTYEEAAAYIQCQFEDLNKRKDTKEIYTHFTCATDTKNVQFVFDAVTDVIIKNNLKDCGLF
Summary of the method: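 Fluorescence polarization assay: 50 nM Gαi1 with 10 nM FITC-labeled RGS12 GoLoco peptide in 10 mM Tris pH 7.5, 150 mM NaCl, 0.1 mM GDP, 0.05% NP40, 10 min at room temperature with compound.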

[19] = target: Cytochrome P450 2C19 (Homo sapiens) (UniProt P33261); test: qHTS Assay for Inhibitors and Substrates of Cytochrome P450 2C19 (AID 899); settings: recombinant CYP2C19, luciferin-H EGE luminescence; series mostly up to 57.1 µM; further: nearly all actives have a fitted effect of over 60% in size
Chain of Cytochrome P450 2C19 (Homo sapiens) (P33261 whole entry, looked up): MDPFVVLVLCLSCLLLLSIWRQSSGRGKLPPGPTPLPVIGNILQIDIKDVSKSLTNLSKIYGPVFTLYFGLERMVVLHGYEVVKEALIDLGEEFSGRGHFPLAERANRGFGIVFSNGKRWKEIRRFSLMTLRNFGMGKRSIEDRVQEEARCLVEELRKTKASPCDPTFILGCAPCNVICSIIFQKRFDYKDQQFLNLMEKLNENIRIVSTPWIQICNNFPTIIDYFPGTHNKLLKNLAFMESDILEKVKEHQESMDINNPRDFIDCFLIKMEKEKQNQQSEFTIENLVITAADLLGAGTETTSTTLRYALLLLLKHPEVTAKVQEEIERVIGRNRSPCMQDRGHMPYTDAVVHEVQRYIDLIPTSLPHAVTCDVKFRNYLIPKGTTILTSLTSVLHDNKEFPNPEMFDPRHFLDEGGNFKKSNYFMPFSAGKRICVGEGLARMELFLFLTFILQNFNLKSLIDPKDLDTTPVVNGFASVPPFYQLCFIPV
Summary of the method: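 Luminescent read-out of luciferin formed from Luciferin-H EGE (10uM, equal to KM). Enzyme 5nM in 50mM KPO4; compound added, 10 min at 37C, then NADPH regenerating system for 60 min at 37C. Full inhibition defined by 57uM ketoconazole.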

[20] = qHTS Assay for Identification of Small Molecule Agonists for Thrombopoietin (TPO) Signaling Pathway (AID 917); settings: TPO signaling pathway reporter cells, agonist qHTS, stimulated with TPO at its EC50; series mostly up to 38.5 µM
Summary of the method: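 Activators of TPO signaling were sought in murine Ba/F3 cells transfected with the human receptor, using a luciferase gene driven by the Glycoprotein IIb promoter; 24-hr compound exposure at 37 C alongside 26 pM TPO, in IL-3-free medium.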

Measured: outcome

COc1ccc(CCC(=O)c2c(O)cc(O[C@@H]3O[C@H](CO)[C@@H](O)[C@H](O)[C@H]3O[C@@H]3O[C@@H](C)[C@H](O)[C@@H](O)[C@H]3O)cc2O)cc1O
inactive: [1] | [2] | [3] | [4] | [5] | [6] | [7] | [8] | [9] | [10] | [11] | [12] | [13] | [14]

O=C(/C=C/C=C/c1ccc2c(c1)OCO2)N1CCCCC1
inactive: [15] | [16]

CCc1cccc2c3c([nH]c12)[C@@](CC)(CC(=O)O)OCC3
inactive: [17]

CC(C)C[C@H](NC(=O)[C@@H]1O[C@H]1C(=O)O)C(=O)NCCCCN=C(N)N
inactive: [17] | [18] | [15] | [19] | [20]

C[C@]1(C2CCCC2)Cc2cc(OCC(=O)O)c(Cl)c(Cl)c2C1=O
inactive: [17] | [18] | [15] | [20]

C=C1C[C@]23C[C@@]1(O)CC[C@H]2[C@@]12C=C[C@H](O)[C@@](C)(C(=O)O1)[C@H]2[C@@H]3C(=O)O
inactive: [1] | [2] | [3] | [4] | [5] | [6] | [7] | [8] | [9] | [10] | [11] | [12] | [13]

CCOC(=O)C(CCc1ccccc1)NC(C)C(=O)N1Cc2ccccc2CC1C(=O)O (stereo unspecified)
inactive: [14] | [16]
